# About 14,000 (4.5%) of roughly 310,000 compounds showed an effect of 50% or more. Effects have a minus sign here. Shown is part of a subset that was picked to be rich in strong results.
# Target: human ether-à-go-go-related gene (hERG) potassium channel (human, UniProt Q12809)
# Test: primary screen, population patch clamp on CHO cells stably expressing hERG; higher = less effect of the substance
# 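Further: peak tail current of the secondary pulse compared with the same well before compound.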
# Chain of human ether-à-go-go-related gene (hERG) potassium channel (Q12809 whole entry, looked up): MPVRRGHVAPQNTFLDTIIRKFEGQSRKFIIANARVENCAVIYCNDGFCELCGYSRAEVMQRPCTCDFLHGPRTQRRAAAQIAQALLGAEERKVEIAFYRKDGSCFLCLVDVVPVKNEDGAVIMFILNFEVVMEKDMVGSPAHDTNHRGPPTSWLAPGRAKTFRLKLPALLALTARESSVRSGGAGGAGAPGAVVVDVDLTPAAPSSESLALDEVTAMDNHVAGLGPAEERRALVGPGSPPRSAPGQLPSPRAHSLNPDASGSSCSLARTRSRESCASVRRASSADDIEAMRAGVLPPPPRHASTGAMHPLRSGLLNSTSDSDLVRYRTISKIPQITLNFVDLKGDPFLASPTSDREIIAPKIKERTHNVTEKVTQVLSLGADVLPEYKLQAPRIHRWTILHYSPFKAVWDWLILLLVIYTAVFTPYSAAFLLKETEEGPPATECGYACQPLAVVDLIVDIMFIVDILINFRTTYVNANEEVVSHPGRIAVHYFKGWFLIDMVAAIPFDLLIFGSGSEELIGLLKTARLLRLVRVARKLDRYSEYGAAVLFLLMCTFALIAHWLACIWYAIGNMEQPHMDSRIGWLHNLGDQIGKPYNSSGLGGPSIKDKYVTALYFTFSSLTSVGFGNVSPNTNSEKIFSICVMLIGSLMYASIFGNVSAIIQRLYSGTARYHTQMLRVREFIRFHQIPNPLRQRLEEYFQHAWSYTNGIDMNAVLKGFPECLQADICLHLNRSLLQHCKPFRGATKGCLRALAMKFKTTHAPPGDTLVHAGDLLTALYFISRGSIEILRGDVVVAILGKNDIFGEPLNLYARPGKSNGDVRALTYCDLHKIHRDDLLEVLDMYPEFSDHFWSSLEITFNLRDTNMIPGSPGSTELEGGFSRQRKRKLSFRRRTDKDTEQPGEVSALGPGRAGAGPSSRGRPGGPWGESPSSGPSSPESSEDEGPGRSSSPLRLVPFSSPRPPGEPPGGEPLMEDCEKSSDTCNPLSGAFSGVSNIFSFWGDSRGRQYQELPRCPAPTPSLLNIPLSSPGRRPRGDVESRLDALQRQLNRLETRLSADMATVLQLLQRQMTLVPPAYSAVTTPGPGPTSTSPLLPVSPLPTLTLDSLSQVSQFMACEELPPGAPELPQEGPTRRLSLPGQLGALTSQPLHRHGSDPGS
row,SMILES,"hERG current change (%, negative = inhibition) at 10uM [%]"
1,COCCCNC(=O)Cn1nnc(-c2ccc(NC(=O)c3ccccc3OC)cc2)n1,6.89
2,CC(C)CC(C(=O)NCc1ccccn1)N1C(=O)c2ccccc2C1=O (centres unmarked),-1.75
3,C/C(=N\N1C(C)CCCC1C)c1ccccc1O (centres unmarked),14.1
4,CCN(Cc1nc2cc(Cl)ccc2c(=O)[nH]1)C(=O)c1cccc(NC(=O)c2cccs2)c1,-24.7
5,Cl.Cn1c(=N)n(CC(O)c2ccco2)c2ccccc21 (centres unmarked),-9.79
6,CCOc1ccc(CN(C(=O)c2oc3cc(C)ccc3c2C)C2CCS(=O)(=O)C2)cc1 (centres unmarked),-10
7,COC(=O)CNc1nc(Cl)nc(Nc2ccc(C)cc2)n1,18.3
8,O=C(Cc1coc(-c2ccc(F)cc2)n1)Nc1ccccc1,-15.4
9,O=c1c2ccccc2oc2cc(NCCCn3ccnc3)ccc12,-60.9
10,Cn1c(NC(=O)c2ccc(F)cc2)nc2ccccc21,21.5
11,Cc1cccc(NC(=S)NCCC(c2ccccc2)c2ccccc2)c1,12
12,Clc1ccc(-c2csc(Nc3cccnc3)n2)cc1,13.5
13,Cc1cccc(NC(=S)NNC(=O)c2csc(C(C)C)c2)c1,2.52
14,CCOC(=O)C1CCCN(CCC(=O)Nc2ccc(Br)c(C)c2)C1.Cl (centres unmarked),-36.1
15,O=C(Nc1ccccc1)C1(c2ccccc2)CC1(Cl)Cl (centres unmarked),-18.1
16,O=C(CSc1nnc(NC(=O)c2c(F)cccc2F)s1)NC1CC1,21.9
17,Cl.O=C(O)C1=CCNCC1,17.6
18,NNc1nc(-c2ccccc2)c2cc(Cl)ccc2n1,-11.3
19,CCn1c(C(=O)N2CCC(C(=O)NCc3cccs3)CC2)cc2sccc21,-63
20,Cc1ccc(S(=O)(=O)N2CCN(Cc3ccco3)CC2)c(C)c1,-35.6
21,CSCCC(NC(=O)c1ccc(Cl)cc1Cl)C(=O)NNC(=O)c1ccncc1 (centres unmarked),-6.73
22,COc1ccc(C(CC(=O)N2CCCC2)c2ccc(F)cc2)cc1 (centres unmarked),-71.5
23,Cc1ccc(-n2[nH]c(C)c(C=NCc3ccncc3)c2=O)cc1,-54.5

row,SMILES,"hERG current change (%, negative = inhibition) at 10uM [%]"
1,COc1ccc(N2CCN(C(CNS(=O)(=O)c3cc(F)ccc3F)c3cccnc3)CC2)cc1 (centres unmarked),-69
2,CCOCCCNC(=O)CN1C(=O)/C(=C/c2ccccc2C)Sc2ccccc21,-8.45
3,CC(C)CCN1CCN(Cc2cccn2-c2ccc(Cl)cn2)CC1CCO (centres unmarked),-64.8
4,COc1cccc(OC)c1C(=O)N1CCN(Cc2ccc3c(c2)OCO3)CC1,-12
5,CCOC(=O)C1(Cc2cccc(Cl)c2)CCCN(C(=O)c2cccc(C)n2)C1 (centres unmarked),-1.76
6,Cc1cccn2c(=O)c3cc(S(=O)(=O)c4ccc(Br)cc4)c(=N)n(C4CCCCC4)c3nc12,18.6
7,O=C(CN1CCN(Cc2ccc(Cl)cc2)C1=O)NCCN1CCCC1,1.66
8,COc1cccc(C(=O)C2CCCN(Cc3c(C)n(C)n(-c4ccccc4)c3=O)C2)c1 (centres unmarked),-21.2
9,COc1cc(/C=N/n2cnnc2)ccc1OC(=O)c1ccncc1,8
10,Cc1ccc(-n2cc(CNCCCN3CCCC3=O)c(-c3ccc(F)cc3)n2)cc1,-72.1
11,CC(C)[C@@H](CSc1ccccc1)N1CCN(Cc2ccccc2)CCC1=O,-63.4
12,O=C(CSc1nnc(-c2ccccc2)n1-c1ccc(Cl)cc1)N/N=C/c1ccco1,-55
13,COCCNC(=O)CSc1nc2ccc(N3CCOCC3)cc2c(=O)n1Cc1ccc(OC)cc1,-22.4
14,Cc1cc2c(cc1S(=O)(=O)CCC(=O)Nc1cccc(C(F)(F)F)c1)OCC(=O)N2,-54
15,CCOc1cccc(N2C(=O)CC(N(CCc3ccc(OC)c(OC)c3)C(=O)CC)C2=O)c1 (centres unmarked),24.9
16,CC(C)(CN1CCC(Cc2ccccc2)CC1)NS(=O)(=O)c1ccccc1.O=C(O)C(=O)O,-60.8
17,CC(C)N(Cc1nc(-c2ccc(Cl)cc2)no1)C(=O)c1cccs1,-8.63
18,COC(=O)c1ccccc1S(=O)(=O)N1CCC(C(=O)OCc2cccc(OC)c2OC)CC1,-13.5
19,CCOc1cc(N(CC)CC)ccc1/C=C(/C#N)c1nc2ccccc2[nH]1,0.119
20,CN(C)S(=O)(=O)Oc1ccsc1C(=O)Nc1ccc(Br)cc1,-12.2
21,CCC(CC)NC(=O)c1cc2c(C)nn(Cc3ccccc3Cl)c2s1,10.9
22,COc1ccc(CCNC(=O)C(C)n2nc(C)c3c(C)n(-c4ccc(C)cc4)nc3c2=O)c(OC)c1 (centres unmarked),-58.6
23,CC(C)Cn1c(SCC(=O)N2CCOCC2)nc2ccccc2c1=O,-5.9

row,SMILES,"hERG current change (%, negative = inhibition) at 10uM [%]"
1,Cc1ccc(C)c(N2CCN(C(=O)C3CCCN(S(=O)(=O)c4c(C)noc4C)C3)CC2)c1 (centres unmarked),-11.1
2,Cc1nc2ccccc2nc1OCC(=O)Nc1ccccc1,14.8
3,COC(=O)[C@H](CC(C)C)NC(=O)N1CCC(C)CC1,16.7
4,OCCC1CN(Cc2cccn2-c2nccs2)CCN1CCc1ccccc1 (centres unmarked),-73.6
5,Cc1ccc(-c2csc(NC(=O)CCNC(=O)c3ccccc3Cl)n2)cc1,1.5
6,Cc1ccc(Oc2nnc(-c3ccccc3)c3ccccc23)cc1,-2.98
7,CCCCOCCCn1c(N)c(C(=O)OCCOC)c2nc3ccccc3nc21,-32.9
8,COCCn1c(=N)c(S(=O)(=O)c2ccc(F)cc2)cc2c(=O)n3ccccc3nc21,-25.5
9,Cc1nn(CC#N)c(=O)n1-c1ccccc1,8.38
10,CCOC(=O)c1nn(-c2ccccc2C)c(=O)cc1OCC(=O)N1CCN(c2ccccc2)CC1,-24.6
11,Cc1ccc(/C=N/Nc2ccc3ccccc3n2)o1,-47.4
12,C=CC[n+]1c(C)csc1Nc1cccc(Br)c1.[Br-],-6.64
13,CCOC(=O)C1(Cc2cccc(OC)c2)CCN(Cc2ccccc2)CC1,-40.3
14,O=c1c(Oc2ccccc2F)coc2cc(OCc3cnn(-c4ccccc4)c3)ccc12,-55
15,COc1ccc(CN2C(=O)COc3ccccc32)cc1,12
16,COc1ccc(Nc2nc(N)nc(CN(C)C3CCCCC3)n2)cc1,-57.5
17,CC(=O)C1=C(O)C(=O)N(c2ccc(Br)cn2)C1c1ccccc1[N+](=O)[O-] (centres unmarked),20.2
18,Cc1cccc(NC(=S)N2CCCN(c3ncccc3[N+](=O)[O-])CC2)c1,-16.7
19,COc1ccc(Nc2nc(N3CCN(S(=O)(=O)N(C)C)CC3)nc3ccccc23)cc1,-5.03
20,CCCCCC1CC(CC(=O)Nc2ccc([N+](=O)[O-])cc2)C(=O)O1 (centres unmarked),-50
21,COc1ccc(S(=O)(=O)N2CCCCCC2)cc1C(=O)N1CCN(c2ccccc2C)CC1,-48
22,COc1ccc(Br)cc1CN1CCN(C(=O)c2ccc(OC)c(OC)c2)CC1.O=C(O)C(=O)O,-38.1
23,CCOC(=O)c1sc2nc(CSc3ccccc3)nc(N3CCC(C(N)=O)CC3)c2c1C,17.5

row,SMILES,"hERG current change (%, negative = inhibition) at 10uM [%]"
1,CCOc1cnn(-c2cc(Oc3ccc(C)cc3)ncn2)c(=O)c1Cl,-12.4
2,COc1ccc(CC(C#N)(CO)c2nc3ccccc3[nH]2)cc1 (centres unmarked),-7.12
3,Cn1c(C(=O)NC2CCCCC2)cc2c(=O)n3ccccc3nc21,4.32
4,Cc1ccccc1NC(=O)C1=CC=CN2CCS(=O)(=O)N=C12,-11.7
5,CCN1CCN(c2ccc(S(=O)(=O)N3CCCCC3)cc2NC(=O)c2cc3ccccc3o2)CC1,-53.7
6,CCn1c(CC(=O)Nc2ccccc2F)nnc1SCC(=O)N1CCN(c2ccccc2)CC1,1.15
7,Cc1ccc(C)c(-n2cc(CNC(C)Cn3cncn3)c(-c3ccccc3)n2)c1 (centres unmarked),-45.6
8,O=C(CN1CCCC1c1cccs1)Nc1cccc(S(=O)(=O)N2CCCC2)c1 (centres unmarked),-0.843
9,CCn1c(CNc2ccc(F)cc2)nnc1SCC(=O)OC1CCCCC1,-51.7
10,CCN(c1ccc(OC)cc1)S(=O)(=O)c1ccc2c(c1)CC(C)N2C(=O)C1CC1 (centres unmarked),19.5
11,CCOCCCNCc1cc(Cl)ccc1OCC.Cl,-11.8
12,CCCCCCC(=O)N/N=C/c1c(O)n(C2CC2)c(=S)[nH]c1=O,-4.67
13,COc1ccc(C2c3c(ncn(CCCN4CCOCC4)c3=N)Oc3ccc4ccccc4c32)cc1OC (centres unmarked),-51.3
14,N#Cc1cccc(NC(=O)Cc2ccccc2)c1,13.6
15,COc1ccc(-n2c(Cc3cccn3C)nnc2SCC(=O)Nc2cccc(F)c2)cc1,-54.3
16,O=C(c1cc([N+](=O)[O-])cc([N+](=O)[O-])c1)N1CCN(Cc2ccc3c(c2)OCO3)CC1,-58.2
17,Cc1nc([N+](=O)[O-])c(N2CCN(C)CC2)n1Cc1ccccc1,-10.4
18,CCC1Oc2ccccc2N(CC(=O)NCCCN2CCN(Cc3ccccc3)CC2)C1=O (centres unmarked),-42
19,CCOc1[nH]n(-c2ccccc2)c(=O)c1C=Nc1ccccc1,-2.58
20,Cc1ccc(C)c(N2CCN(C(=O)c3ccc4nsnc4c3)CC2)c1,-1.44
21,COc1ccc(CC2(CO)CCN(Cc3cccc4nccnc34)CC2)cc1,-70.9
22,COc1cccc(/C(O)=C2/C(=O)C(=O)N(Cc3ccco3)C2c2ccncc2)c1 (centres unmarked),15.2
23,Cc1ccc(S(=O)(=O)N2CCC(C)CC2)c([N+](=O)[O-])c1,-12.9

# Source: paper PMC4336329 (PLoS ONE, 2015)
